Screens (PubChem BioAssay)
Compounds with a hit are over-represented: about 10% of the library has one in this group of screens.
HP1b chromo inh: HTS for Inhibitors of HP1-beta Chromodomain Interactions with Methylated Histone Tails; Chromobox protein homolog 1 (Homo sapiens), P83916; AlphaScreen HP1-beta / biotin-H3K9me3 peptide binding; Potency, µM (doses to about 114 µM), for inactives: top-dose activity change, negative = inhibition, most hits filed as inhibitors; hit rate 0.56% among 390,000; AID 540317, 2011; further: nearly all actives have a fitted effect of over 70% in size
Target sequence (P83916 whole entry, looked up): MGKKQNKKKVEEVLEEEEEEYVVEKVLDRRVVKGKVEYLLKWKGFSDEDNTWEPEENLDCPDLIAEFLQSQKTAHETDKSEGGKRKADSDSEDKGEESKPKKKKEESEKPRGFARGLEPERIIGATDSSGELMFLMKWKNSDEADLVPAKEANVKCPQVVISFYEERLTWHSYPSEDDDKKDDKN
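AlphaScreen: HP1-beta (50 nM) preformed 30 min with biotin-H3(1-18)K9me3 peptide (50 nM) in PBS pH 7.4, 0.01% Tween-20. Compound added for 30 min at RT, then streptavidin donor/nickel chelate acceptor beads (10 ug/mL) for 30 min.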
G9a inh: qHTS Assay for Inhibitors of Histone Lysine Methyltransferase G9a. hit rate 8.8% among 350,000. Histone-lysine N-methyltransferase EHMT2 (Homo sapiens), Q96KQ7. G9a H3K9 monomethylation, AlphaScreen, 2 h. Potency, µM (highest dose often 102 µM), inactives show at the highest dose activity, negative = inhibition, most hits filed as inhibitors; further: on the % scale 0 is the no-effect control and ±100 the full control effect; nearly all actives have a fitted effect of over 75% in size
Target sequence (Q96KQ7 913-1193 limits assumed): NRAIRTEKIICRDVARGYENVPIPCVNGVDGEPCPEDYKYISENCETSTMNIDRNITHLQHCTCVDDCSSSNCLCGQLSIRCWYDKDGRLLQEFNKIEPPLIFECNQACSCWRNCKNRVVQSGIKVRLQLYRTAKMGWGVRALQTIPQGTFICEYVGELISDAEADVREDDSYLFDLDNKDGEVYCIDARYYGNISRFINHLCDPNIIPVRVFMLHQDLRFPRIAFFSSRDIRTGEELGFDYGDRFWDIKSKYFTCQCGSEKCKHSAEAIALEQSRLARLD
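Methyltransferase reactions run at room temperature for 2 h (20 nM enzyme, 500 nM biotin-H3K9 peptide, 20 uM SAM) after a 15 min compound preincubation; product detected by AlphaScreen beads and anti-H3K9me1 antibody.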
JMJD2A Tudor: qHTS Assay for Inhibitors of JMJD2A-Tudor Domain | AlphaScreen JMJD2A-Tudor / H3K4me3 peptide binding | Potency, µM (highest dose often 114 µM), for the others: at the top dose activity change, negative = inhibition, usual class: inhibitors | Lysine-specific demethylase 4A (Homo sapiens), O75164 | hit rate 4.4% among 390,000; further: on the % scale 0 is the no-effect control and ±100 the full control effect; nearly all actives have a fitted effect of over 50% in size
GLS inhibitor: qHTS for Inhibitors of Glutaminase (GLS). hit rate 0.21% among 410,000. Potency, µM (titrated, usually from 45.5 µM), inactives show at the highest dose activity change, negative = inhibition, actives largely listed as inhibitors. GLS enzymatic activity, qHTS titration. AID 624170, 2012; further: on the % scale 0 is the no-effect control and ±100 the full control effect
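Compounds were pin-transferred onto hKGA, after which L-glutamine (1 mM solution) and a detection mix of glutamate oxidase, HRP and Amplex Red were added. Initial and 30 min RT fluorescence reads were collected.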
BAZ2B inh: qHTS Assay for Inhibitors of BAZ2B | AlphaScreen BAZ2B-H3K14Ac peptide displacement | hit rate 4.4% among 360,000 | Potency, µM (top dose mostly 114 µM), for the others: at the top dose activity change, negative = inhibition, actives largely listed as inhibitors | Bromodomain adjacent to zinc finger domain protein 2B (Homo sapiens), Q9UIF8; further: on the % scale 0 is the no-effect control and ±100 the full control effect; nearly all actives have a fitted effect of over 60% in size
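AlphaScreen luminescence quantifies BAZ2B engagement of H3K14Ac peptide; the protein and biotinylated peptide are both at 50 nM final, buffer PBS pH 7.4 with 0.01% Tween-20, all steps at room temperature.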
Active calls of the source: *; [ ] = dose if it differs, or a comment. The call rests on the fitted dose curve; in most records, active means well fitted curve in the direction sought with a large enough effect; inconclusive means small, poorly fitted or top-dose-only effect, or another doubt; inactive means no such curve, though single readings can be large; an effect the other way counts as inactive or inconclusive. Potency means the concentration at half of the fitted maximal effect.

O=C(NCCCn1ccnc1)c1cccc(S(=O)(=O)Nc2ccc(Br)cc2)c1 was read as HP1b chromo inh 20%, G9a inh 11µM*, JMJD2A Tudor -27%, GLS inhibitor -2% and BAZ2B inh -35%.
COc1ccccc1C(=O)N/C(=C\c1ccc(Br)cc1)C(=O)N1CCCC1 was read as HP1b chromo inh -3%, G9a inh -8%, JMJD2A Tudor -15%, GLS inhibitor -5% and BAZ2B inh -16%.
`Cc1ccccc1-n1c(-c2ccc(Cl)cc2)cnc1SCC(=O)NC1CCS(=O)(=O)C1` (stereo not given) gave HP1b chromo inh -29%, G9a inh 8.9µM*, JMJD2A Tudor inconclusive, GLS inhibitor -17% and BAZ2B inh 50µM*.
Screening O=C(Cn1sc2ccccc2c1=O)Nc1ccccc1 returned GLS inhibitor 7.1µM*.
Screening CN1/C(=C\C=O)C(C)(C)c2ccccc21 returned HP1b chromo inh 11%, G9a inh 4%, JMJD2A Tudor -21% and GLS inhibitor -3%.
Cc1ccc(C)c(NC(=O)C(Sc2cccc[n+]2[O-])c2ccccc2)c1 (stereo not given) was read as HP1b chromo inh 22%, G9a inh 45µM*, JMJD2A Tudor -17%, GLS inhibitor -5% and BAZ2B inh -1%.
For Cn1c(=O)c(-c2ccc(F)cc2)nc2cnc(Nc3ccccc3)nc21 the results were G9a inh 7%[0.501 µM].
`COc1ccc(OC)c([N+](=O)[O-])c1C(N)=O` gave HP1b chromo inh inconclusive, G9a inh 32µM*, JMJD2A Tudor 50µM*, GLS inhibitor 120% and BAZ2B inh 50µM*.
`COCC(=O)Nc1ccc(N2CCCC2)c(S(=O)(=O)Nc2ccccc2OC)c1` gave HP1b chromo inh 36%, G9a inh 19%[2.33 µM], JMJD2A Tudor -19%, GLS inhibitor 0% and BAZ2B inh -2%.
For COc1cc(/C=C2/C(=N)N3C(=NC2=O)SN=C3S(C)(=O)=O)ccc1OS(=O)(=O)c1ccccc1 the results were G9a inh 25µM* and BAZ2B inh 50µM*.
For Cc1ccc(OC(C)C(=O)Nc2ccccc2C(=O)NCc2cccnc2)cc1C (stereo not given) the results were HP1b chromo inh 21%, G9a inh 1%[12.7 µM], JMJD2A Tudor -16%, GLS inhibitor 0% and BAZ2B inh -15%.
For Cc1ccc(C(=O)Oc2ccccc2N2C(=O)C3CCC(C)CC3C2=O)cc1 (stereo not given) the results were HP1b chromo inh 23%, G9a inh -42%[2.33 µM], JMJD2A Tudor 16% and BAZ2B inh 1%.
`CN(C)/N=C/C=C1\CCC/C(=C/c2cccs2)C1=O` gave HP1b chromo inh -5%, G9a inh -35%, JMJD2A Tudor inconclusive, GLS inhibitor 10% and BAZ2B inh inconclusive.
C[C@@H]1CN([C@H](C)CO)C(=O)CCCn2nncc2CO[C@H]1CN(C)Cc1cccc(O)c1 was read as GLS inhibitor 15%.
Screening OCCN(Cc1ccccc1)CC1CCCCC1 returned HP1b chromo inh 14%, G9a inh 11µM*, JMJD2A Tudor 22µM*, GLS inhibitor 0% and BAZ2B inh inconclusive.
For COc1ccc(NC(=O)/C(Cl)=C(/Cl)S(=O)(=O)Cc2ccc(C)cc2)cn1 the results were HP1b chromo inh 33%, G9a inh 45µM*, JMJD2A Tudor -10%, GLS inhibitor -1% and BAZ2B inh -7%.
O=C(Cc1ccccc1)Nc1nnc2n1CCS2 was read as HP1b chromo inh 12%[57 µM], G9a inh 10µM*, JMJD2A Tudor 50µM*, GLS inhibitor -16% and BAZ2B inh 79µM*.
For CCOC(=O)N1CCN(C(=O)CCCn2c(=S)[nH]c3ccsc3c2=O)CC1 the results were HP1b chromo inh 19%, G9a inh 32µM*, JMJD2A Tudor 22µM*, GLS inhibitor -23% and BAZ2B inh inconclusive.
